Results taken from the supplement of paper PMC12669032.

These compounds were tested on Escherichia coli ED1a (assay: growth AUC relative to DMSO control (median of replicates) (fraction); higher = more growth (less inhibition), active = hit call of the paper). Conditions: 20 µM; 24 h;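 active = AUC reduced over 20% with Padj below 0.05 in at least 2 of 3 replicates; inactive = otherwise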.
Method in brief: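 Starting at OD600 0.05, gut bacterial monocultures in mGAM were grown anaerobically at 37 °C with 20 µM compound (1% DMSO) under pierced gas-permeable seals. OD600 was read every hour for 24 h, and the lowest OD of each curve was set to 0. Area under the growth curve was normalised to the plate median of solvent-only wells, or to row and column medians on the industrial chemical plate, and the median of three biological replicates grown on separate days is given.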

Growth AUC, inactive:
N#Cc1ccc(CC(=NNC(=O)Nc2ccc(OC(F)(F)F)cc2)c2cccc(C(F)(F)F)c2)cc1 (mixture of isomers) 0.986
COC(=O)C(C)Oc1ccc(Cl)cc1Cl (centres undefined) 1.01
CC(C)N(C(=O)C(=O)O)c1ccccc1 1.06
c1ccc(CNc2ncnc3nc[nH]c23)cc1 0.989
C=CCc1ccc(O)c(OC)c1 1.03
CCCCOC(=O)COc1ccc(Cl)cc1Cl 0.981
CC(Oc1ccc(Cl)cc1Cl)C(=O)NC(C)(C#N)C(C)C (centres undefined) 0.989
Cc1cccc(C)c1N(CC(=O)O)C(=O)CS(=O)(=O)[O-].[Na+] 0.973
c1ccc2cc3ccccc3cc2c1 0.987
Cn1cc(C(=O)Nc2ccc(F)cc2-c2ccc(Cl)c(Cl)c2)c(C(F)F)n1 1.01
O=c1cccc2n1CCn1c-2cccc1=O 0.992
CCCCCCC(C)OC(=O)COc1nc(F)c(Cl)c(N)c1Cl (centres undefined) 1
Cc1[nH]n(C)c(=O)c1C(=O)c1ccc(C(F)(F)F)cc1S(C)(=O)=O 1.01
COC(=O)[C@@H](C)Oc1ccc(Oc2ncc(C(F)(F)F)cc2Cl)cc1 1.02
CC(C)OC(=O)N[C@H](C(=O)N[C@H](C)c1nc2ccc(F)cc2s1)C(C)C 0.989
O.O=C(Nc1ccc([N+](=O)[O-])cc1Cl)c1cc(Cl)ccc1O 1
CC1=C(C(=O)Nc2ccccc2)CCCO1 0.992
CCOCCOC(=O)C(C)Oc1ccc(Oc2ncc(C(F)(F)F)cc2Cl)cc1 (centres undefined) 0.996
NS(=O)(=O)[O-].[NH4+] 1.03
CCOC(=O)CSc1nc(C(C)(C)C)nn1C(=O)N(C)C 0.961
CCc1cccc(C)c1NC(=O)CS(=O)(=O)[O-].[Na+] 0.954
ClC(COCC(Cl)C(Cl)(Cl)Cl)C(Cl)(Cl)Cl (centres undefined) 1.01
CCC(C)c1cc([N+](=O)[O-])cc([N+](=O)[O-])c1OC(=O)OC(C)C (centres undefined) 0.911
CC(C)(CO)C(O)(CCc1ccc(Cl)cc1)Cn1cncn1 (centres undefined) 1.03
CC(C)(C)C(=O)C(Oc1ccc(Cl)cc1)n1ccnc1 (centres undefined) 1.03
CC(C)(NC(=O)C(Br)C(C)(C)C)c1ccccc1 (centres undefined) 1.01
COc1cc(OC)nc(NC(=O)NS(=O)(=O)c2c(Cl)nc3ccccn23)n1 1.01
CCc1ccc(O)cc1 1.02
CCOc1nc(F)cc2nc(S(=O)(=O)Nc3c(Cl)cccc3C(=O)OC)nn12 0.991
CCOCCc1ccc(OCCNc2ncnc(CC)c2Cl)c(C)c1C 0.999
CCOC(=O)[C@@H](C)Oc1ccc(Oc2cnc3cc(Cl)ccc3n2)cc1 0.997
Cc1cccc(C)c1N(C(=O)CCl)C1CCOC1=O (centres undefined) 0.963
Cc1[nH]oc(=O)c1N=Nc1ccccc1Cl 0.989
CCCOc1nc2ccc(I)cc2c(=O)n1CCC 0.991
CCOCOc1ccc(C(=O)Nc2cccc(Cl)c2Cl)cc1 0.977
COc1ccc(Oc2ccc(NC(=O)N(C)C)cc2)cc1 0.977
COCCN(C(=O)CO)c1c(C)cccc1C(=O)O 0.976
C/C=C/C=C/CCCCCCCO 1.01
CCOC(=O)C(C)Oc1ccc(Oc2nc3ccc(Cl)cc3o2)cc1 (racemic) 0.967
